Records with an inconclusive call do not appear. Active and inactive are the calls of the source. How the source made its calls, unless noted: active means hit-call score of the fitted dose curve at least 0.9, where 1 is the maximum; inactive means score below 0.9.
Key:
[1] = ACEA_ER_80hr: ACEA Biosciences xCELLigence Real-Time Cell Analysis on Estrogen Receptor Agonism for Proliferation (AID 2282667; active means hit-call score of the fitted dose curve at least 0.9, where 1 is the maximum); settings: T47D proliferation, impedance (xCELLigence), 80 h
How it was run: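 Real-time impedance growth kinetics of human T-47D breast cells read 80 h after dosing, gain-of-signal fitted relative to DMSO. Compounds: 1:4 serial series, top final concentration 100 uM, n = 2.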

[2] = ATG_CRE_CIS: Attagene CIS-FACTORIAL HepG2 Assay for human cAMP Responsive Element (CRE) binding protein 3 (AID 2282926); settings: HepG2 CRE cis-reporter, Attagene multiplexed mRNA; actives raise or lower the signal
How it was run: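 Endogenous transcription factor activity read via CRE-regulated reporter transcripts in transfected HepG2 cells. After 24 h exposure, RNA was reverse-transcribed, amplified, fluorescently labelled and sized by capillary electrophoresis; gain or loss fitted against DMSO.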

[3] = molecular target: CCAAT/enhancer-binding protein beta (Homo sapiens) (UniProt P17676); test: ATG_C_EBP_CIS: Attagene CIS-FACTORIAL HepG2 Assay for human CCAAT/Enhancer Binding Protein (C/EBP) beta (AID 2282927); settings: HepG2 Attagene cis-factorial transcription factor reporter; actives raise or lower the signal
Chain of CCAAT/enhancer-binding protein beta (Homo sapiens) (P17676 whole entry, looked up): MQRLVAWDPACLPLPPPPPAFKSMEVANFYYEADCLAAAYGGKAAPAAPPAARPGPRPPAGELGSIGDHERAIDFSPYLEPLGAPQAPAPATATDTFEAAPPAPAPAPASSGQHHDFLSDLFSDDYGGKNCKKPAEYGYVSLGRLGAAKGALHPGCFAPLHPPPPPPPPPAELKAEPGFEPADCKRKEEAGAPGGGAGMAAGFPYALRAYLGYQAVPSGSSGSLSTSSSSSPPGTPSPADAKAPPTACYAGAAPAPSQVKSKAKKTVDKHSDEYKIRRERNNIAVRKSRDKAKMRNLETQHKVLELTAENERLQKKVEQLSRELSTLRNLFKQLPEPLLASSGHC
How it was run: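 Endogenous transcription factor activity in human liver HepG2 cells is inferred from induction of a CEBPB-linked reporter mRNA. Exposure lasts 24 h; activity is fitted in both directions relative to DMSO.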

[4] = ATG_CMV_CIS: Attagene CIS-FACTORIAL HepG2 Assay for human CMV (Internal Marker) (AID 2282928); settings: HepG2 CMV promoter reporter, transcription factor profiling; actives raise or lower the signal;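 further: endpoint acts as a background internal control marker rather than a target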
How it was run: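 Readout: fluorescent reporter cDNA fragments separated by capillary electrophoresis after RT-PCR and HpaI cut. Cells: HepG2 carrying transfected cis-promoter reporter constructs, dosed 24 h. Endpoint serves as background internal-marker control, fit bidirectionally versus DMSO.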

[5] = molecular target: Aryl hydrocarbon receptor (Homo sapiens) (UniProt P35869); test: ATG_Ahr_CIS: Attagene CIS-FACTORIAL HepG2 Assay for human Aryl Hydrocarbon Receptor (Ahr) (AID 2282930); settings: HepG2 AhR cis-factorial reporter transcription; actives raise or lower the signal
Chain of Aryl hydrocarbon receptor (Homo sapiens) (P35869 whole entry, looked up): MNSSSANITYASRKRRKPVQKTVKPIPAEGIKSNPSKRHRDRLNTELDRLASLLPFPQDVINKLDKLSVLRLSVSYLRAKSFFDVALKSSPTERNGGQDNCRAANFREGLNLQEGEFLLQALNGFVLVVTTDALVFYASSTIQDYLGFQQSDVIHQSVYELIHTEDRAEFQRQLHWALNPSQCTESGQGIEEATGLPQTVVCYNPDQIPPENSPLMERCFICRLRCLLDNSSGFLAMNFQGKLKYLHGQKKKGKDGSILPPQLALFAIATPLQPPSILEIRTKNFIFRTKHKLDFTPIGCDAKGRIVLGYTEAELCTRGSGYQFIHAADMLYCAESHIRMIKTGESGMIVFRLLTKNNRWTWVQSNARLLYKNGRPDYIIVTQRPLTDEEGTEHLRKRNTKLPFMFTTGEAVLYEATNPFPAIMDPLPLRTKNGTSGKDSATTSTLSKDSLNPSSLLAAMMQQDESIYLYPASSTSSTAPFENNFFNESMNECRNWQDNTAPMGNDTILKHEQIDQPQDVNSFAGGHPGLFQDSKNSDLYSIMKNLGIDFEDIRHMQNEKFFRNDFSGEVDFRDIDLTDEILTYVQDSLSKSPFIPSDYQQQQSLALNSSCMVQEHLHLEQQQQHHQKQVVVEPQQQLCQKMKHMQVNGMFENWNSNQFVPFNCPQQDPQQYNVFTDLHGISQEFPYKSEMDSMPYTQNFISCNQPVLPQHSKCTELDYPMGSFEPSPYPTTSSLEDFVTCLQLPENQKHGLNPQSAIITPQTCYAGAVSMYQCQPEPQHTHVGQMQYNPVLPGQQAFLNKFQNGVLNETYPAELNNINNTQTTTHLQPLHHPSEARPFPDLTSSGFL
How it was run: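 Transient MRTU transfection of HepG2 → 24 h compound exposure → total RNA, oligo(dT) RT → PCR, 6-FAM extension, HpaI cut → CE fluorescence. DMSO = baseline; bidirectional curve fit.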

[6] = ATG_AP_1_CIS: Attagene CIS-FACTORIAL HepG2 Assay for human Activator Protein 1 (AP-1) (AID 2282931); settings: HepG2 Attagene cis-factorial AP-1 reporter mRNA; actives raise or lower the signal
How it was run: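 Fluorescence of labelled PCR fragments separated by capillary electrophoresis gives reporter mRNA levels. HepG2 with transfected cis-regulated reporter units, 24 h exposure; DMSO serves as baseline for bidirectional curve fits.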

[7] = ATG_AP_2_CIS: Attagene CIS-FACTORIAL HepG2 Assay for human Activator Protein 2 (AP-2) (AID 2282932); settings: HepG2 AP-2 cis-reporter, Attagene transcription factor profiling; actives raise or lower the signal
How it was run: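 Endogenous transcription factor activity is reported through transfected multiplex reporter constructs in HepG2, after 24 h of compound exposure. Transcripts were quantified by RT-PCR and capillary electrophoresis of fluorescent fragments. Bidirectional fit against DMSO.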

[8] = ATG_BRE_CIS: Attagene CIS-FACTORIAL HepG2 Assay for human Bone Morphogenetic Protein (BMP) Response Element (BRE) (AID 2282933); settings: HepG2 BMP response element reporter, Attagene transcription factor profiling; actives raise or lower the signal
How it was run: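 Gain- or loss-of-signal was derived by bidirectional fitting against DMSO controls. The signal came from reporter mRNA, measured by RT-PCR and capillary electrophoresis, in HepG2 cells transiently carrying multiple reporter units and dosed for 24 h.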

[9] = molecular target: Transcription factor E2F1 (Homo sapiens) (UniProt Q01094); test: ATG_E2F_CIS: Attagene CIS-FACTORIAL HepG2 Assay for human E2F Transcription Factor 1 (AID 2282935); settings: HepG2 Attagene cis-reporter, E2F reporter RNA transcripts; actives raise or lower the signal
Chain of Transcription factor E2F1 (Homo sapiens) (Q01094 whole entry, looked up): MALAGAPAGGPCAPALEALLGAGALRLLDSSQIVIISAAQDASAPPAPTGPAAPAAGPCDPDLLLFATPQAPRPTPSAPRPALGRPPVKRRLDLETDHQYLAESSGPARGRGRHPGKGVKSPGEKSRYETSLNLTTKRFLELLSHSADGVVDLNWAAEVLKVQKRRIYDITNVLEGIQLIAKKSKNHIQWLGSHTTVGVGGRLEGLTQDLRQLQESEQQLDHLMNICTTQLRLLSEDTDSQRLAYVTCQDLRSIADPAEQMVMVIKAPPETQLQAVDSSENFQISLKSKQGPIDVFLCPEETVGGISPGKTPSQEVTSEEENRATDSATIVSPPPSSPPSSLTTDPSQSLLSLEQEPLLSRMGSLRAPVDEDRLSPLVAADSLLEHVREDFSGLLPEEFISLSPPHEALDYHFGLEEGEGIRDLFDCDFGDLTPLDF
How it was run: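 Gain or loss of reporter transcript, fitted against DMSO, reflects E2F1-driven transcription. Transiently transfected HepG2 dosed 24 h before RNA isolation. Quantified by fluorescent RT-PCR products separated by capillary electrophoresis.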

[10] = ATG_E_Box_CIS: Attagene CIS-FACTORIAL HepG2 Assay for human Enhancer Box (E-box) (AID 2282936); settings: HepG2 E-box cis-reporter transcription, actives raise or lower the signal
How it was run: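 E-box-driven reporter transcripts measured in transiently transfected HepG2 after 24 h exposure: RNA reverse-transcribed, PCR-amplified, fluorescently labelled, digested and resolved by capillary electrophoresis. Gain or loss relative to DMSO.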

[11] = ATG_M_61_CIS: Attagene CIS-FACTORIAL HepG2 Assay for M61 Transcription Factor (Internal Marker) (AID 2282937); settings: HepG2 Attagene CIS-FACTORIAL M61 internal marker reporter; actives raise or lower the signal
How it was run: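 This endpoint serves as an internal background control within a multiplexed HepG2 cis-reporter panel. Cells are exposed for 24 h; reporter mRNA is amplified, fluorescently labelled and sized by capillary electrophoresis, with DMSO as negative control.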

[12] = ATG_EGR_CIS: Attagene CIS-FACTORIAL HepG2 Assay for human Early Growth Response 1 (EGR1) (AID 2282938); settings: HepG2 Attagene CIS-FACTORIAL EGR reporter mRNA; actives raise or lower the signal
How it was run: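 HepG2, transient MRTU transfection (cis promoters), 24 h compound. RNA → RT (oligo-dT) → PCR → 6-FAM labelling → HpaI cut → CE fluorescence. Bidirectional fit, DMSO baseline.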

[13] = ATG_M_19_CIS: Attagene CIS-FACTORIAL HepG2 Assay for M19 Transcription Factor (Internal Marker) (AID 2282939); settings: HepG2 Attagene CIS-FACTORIAL M19 internal marker reporter; actives raise or lower the signal
How it was run: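 Following a 24 h exposure, RNA from transfected HepG2 cells was reverse-transcribed, PCR-amplified with reporter-specific primers, end-labelled with 6-FAM and HpaI-digested before capillary separation. Values represent gain or loss versus DMSO.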

[14] = ATG_ERE_CIS: Attagene CIS-FACTORIAL HepG2 Assay for Estrogen Response Element (ERE) (AID 2282940); settings: HepG2 ERE cis-reporter, Attagene RNA transcript; actives raise or lower the signal
How it was run: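 HepG2, transient cis-reporter units, 24 h exposure. RNA isolated, oligo(dT) RT, reporter-specific PCR, FAM extension, HpaI cut, CE detection. Gain/loss-of-signal vs DMSO.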

[15] = ATG_Ets_CIS: Attagene CIS-FACTORIAL HepG2 Assay for human Erythroblast Transformation Specific (ETS) (AID 2282941); settings: HepG2 ETS cis-reporter transcription, actives raise or lower the signal
How it was run: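 RT-PCR/capillary electrophoresis fluorescence read-out of reporter mRNA; HepG2 transient multi-reporter transfection; 24 h compound exposure; gain or loss of signal fitted bidirectionally relative to DMSO.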

[16] = molecular target: Hepatocyte nuclear factor 3-beta (Homo sapiens) (UniProt Q9Y261); test: ATG_FoxA2_CIS: Attagene CIS-FACTORIAL HepG2 Assay for human Forkhead box A2 (FOXA2) (AID 2282942); settings: HepG2 cis-reporter transcription factor activity, 24 h; actives raise or lower the signal
Chain of Hepatocyte nuclear factor 3-beta (Homo sapiens) (Q9Y261 whole entry, looked up): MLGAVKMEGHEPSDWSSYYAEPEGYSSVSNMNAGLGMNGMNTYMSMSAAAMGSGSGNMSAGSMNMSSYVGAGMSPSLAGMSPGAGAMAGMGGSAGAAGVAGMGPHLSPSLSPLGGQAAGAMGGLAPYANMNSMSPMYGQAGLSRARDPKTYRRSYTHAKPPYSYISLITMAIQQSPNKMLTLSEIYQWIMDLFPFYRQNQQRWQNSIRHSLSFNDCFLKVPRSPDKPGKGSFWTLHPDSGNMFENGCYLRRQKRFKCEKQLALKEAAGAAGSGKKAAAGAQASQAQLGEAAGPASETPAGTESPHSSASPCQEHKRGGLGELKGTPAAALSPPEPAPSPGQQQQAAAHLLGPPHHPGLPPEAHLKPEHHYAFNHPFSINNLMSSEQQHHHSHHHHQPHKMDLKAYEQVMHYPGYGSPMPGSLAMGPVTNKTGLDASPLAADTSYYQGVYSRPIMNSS
How it was run: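 Cells: HepG2, transient multiplex reporter transfection. Exposure 24 h. Detection: reporter-specific RT-PCR, fluorescent labelling, restriction digest, capillary electrophoresis. Analysis: bidirectional curve fit, DMSO as negative control.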

[17] = ATG_FoxO_CIS: Attagene CIS-FACTORIAL HepG2 Assay for human Forkhead box O (FoxO) (AID 2282943); settings: HepG2 Attagene cis-reporter, FoxO element, mRNA; actives raise or lower the signal
How it was run: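 HepG2, transient MRTU transfection (cis element, endogenous TFs). Dose 24 h. TriZol RNA → oligo(dT) RT → PCR → 6-FAM primer extension → HpaI cut → CE. Gain/loss vs DMSO.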

[18] = ATG_GATA_CIS: Attagene CIS-FACTORIAL HepG2 Assay for human GATA Binding Protein (AID 2282944); settings: HepG2 GATA cis-element reporter, Attagene multiplex mRNA; actives raise or lower the signal
How it was run: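 DMSO serves as negative control and baseline for bidirectional fitting of reporter mRNA changes. HepG2 cells bearing transiently transfected cis-promoter reporters were exposed 24 h; transcripts detected via RT-PCR and capillary electrophoresis.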

[19] = ATG_DR4_LXR_CIS: Attagene CIS-FACTORIAL HepG2 Assay for human Liver X Receptor (LXR), DR4 submotif (AID 2282929); settings: HepG2 Attagene DR4 cis-reporter, mRNA transcription; actives raise or lower the signal
How it was run: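 Endogenous factor activity at a DR4 cis-element is read as reporter mRNA in transiently transfected HepG2 cells. Exposure lasts 24 h; transcripts are amplified, fluorescently labelled and sized by capillary electrophoresis, with DMSO as baseline.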

[20] = molecular target: Retinoic acid receptor alpha (Homo sapiens) (UniProt P10276); test: ATG_DR5_RAR_CIS: Attagene CIS-FACTORIAL HepG2 Assay for human Retinoic Acid Receptor Alpha (RARE), DR5 submotif (AID 2282934); settings: HepG2 Attagene cis-factorial RARE DR5 reporter, mRNA; actives raise or lower the signal;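 on AC50: reporter responds to endogenous RAR alpha beta and gamma in HepG2 not RARA alone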
Chain of Retinoic acid receptor alpha (Homo sapiens) (P10276 whole entry, looked up): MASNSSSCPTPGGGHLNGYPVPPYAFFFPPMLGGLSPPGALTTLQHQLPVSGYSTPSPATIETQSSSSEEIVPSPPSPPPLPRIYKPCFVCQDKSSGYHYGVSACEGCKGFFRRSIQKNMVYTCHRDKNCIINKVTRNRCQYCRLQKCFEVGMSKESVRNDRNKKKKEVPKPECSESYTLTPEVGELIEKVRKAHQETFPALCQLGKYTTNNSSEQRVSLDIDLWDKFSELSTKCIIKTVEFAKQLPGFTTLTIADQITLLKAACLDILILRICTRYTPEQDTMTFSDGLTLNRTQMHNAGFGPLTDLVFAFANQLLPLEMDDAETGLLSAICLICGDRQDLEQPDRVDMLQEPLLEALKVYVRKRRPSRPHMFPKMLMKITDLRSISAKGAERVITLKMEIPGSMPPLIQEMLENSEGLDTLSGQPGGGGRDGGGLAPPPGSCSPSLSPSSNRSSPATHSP
How it was run: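 Transient MRTU transfection of HepG2; 24 h compound treatment; TriZol RNA, oligo(dT) RT, PCR, FAM labelling, capillary electrophoresis. Bidirectional fit vs DMSO. Endogenous TF activity at DR5 RARE.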

Measured: AC50

CCCCCCCCCCCC(=O)Cl
active: [6] 82.8 µM
not listed: [19] | [20]
inactive: all other assays above

O=C1OC(=O)c2ccc3c4c(ccc1c24)C(=O)OC3=O
active: [1] 0.0537 µM
not listed: [7] | [8]
inactive: all other assays above

CC(=O)c1ccccc1N
not listed: [7] | [19]
inactive: all other assays above

CCCCCCCCn1sc(Cl)c(Cl)c1=O
active: [1] 0.023 µM | [5] 6.89 µM | [6] 13.8 µM | [7] 11.1 µM | [14] 11.1 µM | [15] 6.69 µM | [16] 8.19 µM | [18] 20.5 µM
not listed: [19] | [20]
inactive: all other assays above

CCCC(=O)OCC(COC(=O)CCC)OC(=O)CCC
active: [4] 69.3 µM
not listed: [7] | [8] | [19] | [20]
inactive: all other assays above

CCC(C)CO (stereo not given)
not listed: [1]
inactive: all other assays above

COCCOCCC[Si](C)(O[Si](C)(C)C)O[Si](C)(C)C
active: [1] 0.437 µM | [6] 1.53 µM
not listed: [7] | [8] | [12] | [19] | [20]
inactive: all other assays above

Oc1ccc(C2(c3ccc(O)c(C4CCCCC4)c3)CCCCC2)cc1C1CCCCC1
active: [4] 8.9 µM | [19] 2.73 µM | [6] 33.4 µM | [20] 8.25 µM | [12] 8.92 µM | [13] 8.87 µM | [15] 16.5 µM | [16] 60.1 µM | [18] 8.81 µM
not listed: [7] | [8]
inactive: all other assays above

Source: PubChem BioAssay (EPA / NIEHS)
